# USP17 inh: human USP17-like deubiquitinase inhibition; A8MUK1; inhibition, % at 50 µM; 47,000 compounds, 6.5% hits; purified USP17, Ub-rhodamine cleavage fluorescence, 3 h
# UCHL1 inh: inhibitors of human UCHL1 deubiquitinase. P09936. purified UCHL1, Ub-rhodamine cleavage fluorescence. inhibition, % at 20 µM. 47,000 compounds, 0.2% hits. AID 1645859
# USP7 block: inhibitors of human USP7 deubiquitinase | inhibition, % at 20 µM | purified USP7, Ub-rhodamine cleavage fluorescence | 47,000 compounds, 0.3% hits | Q93009
# USP30 inh: inhibitors of human USP30 deubiquitinase; AID 1645860; inhibition, % at 25 µM; Q70CQ3; 47,000 compounds, 5.3% hits; purified USP30, Ub-rhodamine cleavage fluorescence
# USP8 inh: inhibitors of human USP8 deubiquitinase. P40818. purified USP8, Ub-rhodamine cleavage fluorescence, 30 min. inhibition, % at 20 µM. 47,000 compounds, 4.2% hits
# USP10 inh: blocks human USP10 ubiquitin-rhodamine cleavage; Q14694; inhibition, % at 20 µM; purified USP10, Ub-rhodamine fluorescence, 60 min; 47,000 compounds, 1.1% hits
# Target sequence (Q14694 whole entry, looked up): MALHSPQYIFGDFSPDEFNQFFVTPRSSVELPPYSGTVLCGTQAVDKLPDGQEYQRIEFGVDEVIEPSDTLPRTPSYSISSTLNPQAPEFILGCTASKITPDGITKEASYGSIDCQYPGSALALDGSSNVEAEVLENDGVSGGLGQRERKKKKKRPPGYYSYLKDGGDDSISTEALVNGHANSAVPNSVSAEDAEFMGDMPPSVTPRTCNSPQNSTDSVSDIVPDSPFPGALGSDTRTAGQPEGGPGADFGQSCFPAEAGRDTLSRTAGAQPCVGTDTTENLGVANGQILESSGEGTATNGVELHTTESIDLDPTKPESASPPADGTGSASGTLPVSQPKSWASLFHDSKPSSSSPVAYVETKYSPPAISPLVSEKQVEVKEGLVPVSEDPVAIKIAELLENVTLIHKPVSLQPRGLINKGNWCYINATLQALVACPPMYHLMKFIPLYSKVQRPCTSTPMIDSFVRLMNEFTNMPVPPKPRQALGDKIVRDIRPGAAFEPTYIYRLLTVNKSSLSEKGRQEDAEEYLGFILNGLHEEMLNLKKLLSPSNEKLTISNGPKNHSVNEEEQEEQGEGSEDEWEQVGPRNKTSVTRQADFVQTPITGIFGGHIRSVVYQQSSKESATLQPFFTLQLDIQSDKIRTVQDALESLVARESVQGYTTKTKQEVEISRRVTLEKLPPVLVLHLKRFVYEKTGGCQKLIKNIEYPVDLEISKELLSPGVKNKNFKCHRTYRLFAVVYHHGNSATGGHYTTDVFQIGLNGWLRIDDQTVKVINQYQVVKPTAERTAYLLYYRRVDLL
# * hit, by the source's call; · = no result given. A selection: hits, their analogues and other compounds. The true share with any hit is near 12%. No stated cut-off is given here; in the data, active means inhibition above about 30%; inactive means the rest.
SMILES,USP17 inh,UCHL1 inh,USP7 block,USP30 inh,USP8 inh,USP10 inh
Cn1cc(C2CCCCCN2Cc2cc(Cl)ccc2O)cn1 (centres undefined),-7.5,-1.5,-13.4,-5.2,-10.4,4.4
COc1ccc2cc(CN(CCc3ccccc3)C(=O)Nc3ccccc3OC)c(=O)[nH]c2c1,6.9,10.6,11.2,4.5,14.2,11.1
O=C(NCCCc1ccccc1)c1cc(OCc2ccccc2)nc2ccccc12,-1.3,-0.1,8.3,13.9,-92.7,2.7
Cc1nc(SCc2ccccc2)nc2c1CCN2c1ccccc1,6.1,4.7,3.9,24.2,0.0,0.5
Cc1ccc(C(=O)Nc2c(-c3ccc4c(c3)OCO4)c(=O)c3ccccc3n2C)cc1,37.2*,9.9,-1.5,-4.9,41.5*,24.5
CCOCCCNC(=O)c1cc2c(=O)n3cccc(C)c3nc2n1Cc1ccccc1,40.6*,0.0,1.7,44.0*,15.1,-4.6
Cc1ccc(Cn2cc(S(=O)(=O)N3CCCCC3)ccc2=O)cc1,5.4,-0.1,-9.3,21.9,14.0,2.7
COc1cc(OCC(=O)NC(C)C)cc2c1C(=O)O[C@@H](C)CCCC(=O)CCCCC2,4.2,0.1,3.2,13.5,1.1,-3.4
Cc1ccc(CNC(=O)[C@H](C)N2C(=O)N3CCc4c([nH]c5ccccc45)[C@@]3(C)C2=O)cc1,-15.0,-6.0,-4.2,-4.0,-16.3,18.4
Fc1cccc(-n2cc(-c3noc(-c4ccc[nH]4)n3)nn2)c1,43.1*,1.8,-0.8,77.0*,34.6*,1.5
O=C(Nc1ccccc1F)c1sccc1Oc1ccc([N+](=O)[O-])cc1F,45.5*,3.8,-3.1,40.1*,86.9*,9.1
O=c1c(-c2ccc(O)cc2)coc2cc(O)cc(O)c12,-6.4,-1.8,1.9,-3.6,5.6,1.8
Fc1ccccc1CN1CC[C@H](c2nnc(-c3ccncc3)o2)C1,-2.1,0.3,-0.3,-6.2,-4.1,-1.4
Cc1cnc(-c2cc(CC3CCCN(Cc4cscn4)C3)ncn2)[nH]1 (centres undefined),-6.6,-0.2,1.2,·,-0.9,0.0
Cc1cnc(C(=O)N2CCCC(c3ccc4c(C)nn(C)c4n3)C2)cn1 (centres undefined),14.9,0.1,3.2,28.3,16.3,5.8
NC(=O)CSc1nnc2ccc(-c3ccc4c(c3)OCO4)nn12,4.1,0.4,3.3,1.9,13.1,-2.5
Cc1nc(-c2noc3ccc(C(=O)Nc4cccnc4)cc23)cs1,-20.5,0.3,2.4,72.5*,-172.0,-0.4
COc1ccc(C(C)=O)cc1CC(=O)Nc1nc2ccccc2[nH]1,59.2*,2.0,1.1,21.2,28.1,7.7
CCn1cnc2c1c(=O)n(CC(=O)NCc1ccc3c(c1)OCO3)c(=O)n2Cc1ccccc1,36.8*,2.5,-0.1,-70.8,13.9,-3.6
COc1ccc(Cn2c(=O)n(C)c3ncncc32)cc1,11.1,0.6,0.4,24.2,8.4,2.2
O=C(Cn1cnc2cc([N+](=O)[O-])ccc2c1=O)Nc1ccc2c(c1)OCCO2,-2.7,1.1,3.1,-25.9,-201.4,-7.8
O=S(=O)(c1ccccc1)c1nnn2c1nc(NCc1ccc(Cl)cc1)c1ccccc12,42.2*,0.4,6.6,19.0,1.8,7.7
O=C(Nc1ccc2c(c1)OCO2)C(Cc1cc(Cl)cc2c1OCOC2)C(=O)c1ccccc1 (centres undefined),0.4,1.9,2.3,1.5,9.2,4.7
CCOc1ccc2ccccc2c1C(=O)N1CC(=O)Nc2ccc(C)cc2C1c1ccc(F)cc1 (centres undefined),8.7,6.3,4.2,42.6*,13.1,9.2
Cn1nc(-c2ccccc2)c(CO)c1Sc1cccc(C(F)(F)F)c1,19.9,10.0,-11.6,22.2,6.1,6.3
CC(C)CC1NC(=O)C2CCCN2C1=O (centres undefined),70.9*,41.5*,-115.4,18.4,54.0*,16.8
Cc1ccccc1[C@H]1C[C@@H](O)[C@@H](O)[C@@H]1NC(=O)c1cccc(C#N)c1,19.9,0.0,-121.9,46.5*,-20.3,5.1
Cc1ccc2c(c1)OCC(=O)N2Cc1nc(-c2ccc(F)cc2)no1,-35.9,2.1,2.9,-47.8,13.4,12.9
Cc1ccc(CN2CCC3(CC2)CN(c2cncnc2)C(=O)CO3)s1,-50.3,-1.0,-1.1,-30.1,-207.9,-2.3
